Screening data (PubChem)
Shown are actives, neighbours in structure and some others; about 1.3% of the full set was active somewhere.
S1P4 antag: S1P4 receptor antagonists, primary screen, cell-based; actives 0.26% (n = 220,000); AID 1510, 2009; inhibition, % at 4.98 µM; Sphingosine 1-phosphate receptor 4 (Homo sapiens), O95977; S1P4-expressing cells, antagonist mode, reporter read-out; in the data active means inhibition above about 29%;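 further: 0% = wells stimulated with agonist and 100% = vehicle wells without agonist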
GALR2 blocker: GALR2 antagonists in receptor-expressing cells, primary screen. Galanin receptor type 2 (Homo sapiens), O43603. antagonist mode. inhibition, % at 4 µM. actives 0.39% (n = 140,000); in the data active means inhibition above about 27%;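 further: cells stimulated with galanin 1-16 at roughly its EC80; 0% = agonist challenge control and 100% = basal control without agonist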
S1P4 ag: S1P4 receptor agonists, primary screen, cell-based; Sphingosine 1-phosphate receptor 4 (Homo sapiens), O95977; S1P4-expressing cell line, agonist reporter assay; activation, % at 4.98 µM; actives 0.35% (n = 220,000); in the data active means activation above about 11%;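 further: 0% = DMSO vehicle and 100% = reference agonist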
GALR2 agonist: GALR2 receptor agonists, primary screen, cell-based; GALR2-expressing cells, agonist activation read-out; Galanin receptor type 2 (Homo sapiens), O43603; activation, % (concentration not given with the values); actives 0.48% (n = 140,000); in the data active means activation above about 5%, passing the limit was not always enough;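 further: 0% = vehicle buffer wells and 100% = reference agonist at full effect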
S1P3 antagonist: S1P3 receptor antagonists, primary screen, cell-based; Sphingosine 1-phosphate receptor 3 (Homo sapiens), Q99500; AID 485, 2006; actives 0.27% (n = 170,000); inhibition, % at 4.98 µM; CHO S1P3 NFAT-BLA reporter, FRET fluorescence, antagonist mode;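 active means inhibition above the plate cutoff, the mean inhibition of test wells on that plate plus 3 SD, cut at about 28% in these data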;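 further: cells challenged with S1P at its EC80 of 0.8 µM; blue over green emission ratio from cleaved BLA substrate after 4 h stimulation; 0% = S1P-stimulated wells and 100% = unstimulated DMSO-only wells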
Target sequence (Q99500 whole entry, looked up): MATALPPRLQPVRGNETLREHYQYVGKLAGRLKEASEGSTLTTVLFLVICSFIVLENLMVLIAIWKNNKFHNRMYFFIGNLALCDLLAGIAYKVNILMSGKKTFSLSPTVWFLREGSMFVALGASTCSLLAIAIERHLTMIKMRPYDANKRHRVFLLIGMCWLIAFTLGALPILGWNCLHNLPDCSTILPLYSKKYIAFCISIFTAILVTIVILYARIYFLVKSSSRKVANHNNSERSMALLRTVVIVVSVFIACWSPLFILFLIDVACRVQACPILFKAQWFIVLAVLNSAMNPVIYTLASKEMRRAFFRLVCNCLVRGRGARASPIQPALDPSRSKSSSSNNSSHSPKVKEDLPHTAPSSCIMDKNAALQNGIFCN
GALR2 ag confirm: GALR2 agonists, retest of hits, confirmation, cell-based | shares compounds with GALR2 agonist | GALR2-expressing cells, agonist activation | activation, % at 5.6 µM | actives 10% (n = 460); in the data active means activation above about 8.4%;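 further: 0% = buffer-only vehicle wells and 100% = full reference agonist response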
BLA activ ctr: activators of NFAT-driven beta-lactamase reporter, confirmation, counter-screen for GALR2 agonist project, CHO NFAT-bla cells, FRET readout; activation, % at 5.6 µM; actives 10% (n = 460); shares compounds with GALR2 agonist; AID 865, 2007; beta-lactamase FRET activation;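 active means activation above the screen-wide mean activation plus 3 SD, cut at about 8% in these data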;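 further: 0% = DMSO with PBS wells and 100% = thapsigargin positive control wells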
* marks the source's active call; other numbers are inactive results; nt = not tested or not shown.

SMILES	S1P4 antag	GALR2 blocker	S1P4 ag	GALR2 agonist	S1P3 antagonist	GALR2 ag confirm	BLA activ ctr
CN(C(=O)CSc1nc2cc(C(=O)O)ccc2c(=O)n1Cc1ccccc1)C1CCS(=O)(=O)C1 (stereo not drawn)	-0.9	nt	-0.1	nt	-3.4	nt	nt
COc1ccccc1NC(=O)OCC#CCOC(=O)Nc1ccccc1OC	-3.9	nt	1.3	nt	3.3	nt	nt
COc1ccc(S(=O)(=O)N2CCOC2CNC(=O)C(=O)NCc2ccco2)cc1 (stereo not drawn)	-11.0	nt	0.9	nt	17.9	nt	nt
COc1ccc2nc(Nc3nc(C)c(C(C)=O)s3)sc2c1	-12.7	2.5	1.2	2.0	16.5	nt	nt
CC(=O)Nc1ccc(Nc2ncnc3c2cnn3-c2ccc(C)cc2C)cc1	11.1	-5.2	-1.7	76.1*	nt	-0.9	-2.4
CCOC(=O)/C(=C\Nc1ccccc1C(F)(F)F)Sc1ncc(C(F)(F)F)cc1Cl	-12.9	-8.4	-0.9	10.4	nt	-1.1	-3.0
CCCCCCc1cc2cc(S(=O)(=O)c3ccc(Cl)cc3)c(=O)oc2cc1O	-5.2	-10.0	1.9	19.9*	-5.0	15.1*	46.1*
CCOC(=O)c1ccc(NC(=S)N2CCSC2c2ccc(Cl)cc2)cc1 (stereo not drawn)	-1.4	-22.1	0.3	8.8*	-0.9	9.4*	18.1*
CCN(CC)c1ccc2cc(S(=O)(=O)c3ccc(Cl)cc3)c(=O)oc2c1	2.7	-14.6	5.5	43.2*	-10.1	16.4*	29.4*
O=C1OC(c2ccccc2)c2ccc3ccccc3c21 (stereo not drawn)	-3.5	17.8	-0.6	-0.6	1.2	nt	nt
O=C(CSc1nc2c([nH]c3ccccc32)c(=O)n1-c1ccccc1)N1CCOCC1	-1.4	2.4	-2.6	-1.6	-17.0	nt	nt
N=c1c(S(=O)(=O)c2ccccc2)cc2c(=O)n3ccccc3nc2n1CC1CCCO1 (stereo not drawn)	-32.2	0.0	6.9	9.1	nt	1.8	3.1
c1cncc(CSc2nnc(-c3cccnc3)n2Cc2ccco2)c1	-1.5	2.6	0.2	-1.2	-27.1	nt	nt
Cc1cccc(NC(=O)Nc2cccc(C#N)c2)n1	-2.4	18.1	2.1	-0.4	13.5	nt	nt
Cn1c(=O)oc2cc(S(=O)(=O)N3CCCC(C(=O)Nc4ccccn4)C3)ccc21 (stereo not drawn)	-11.1	6.9	3.0	16.9*	nt	-0.3	-2.1
CCOC(=O)/C=c1\s/c(=C\c2ccc(C)cc2)c(=O)n1CC(=O)NCc1ccco1	-0.2	2.8	0.5	8.2*	1.6	2.7	0.1
Cn1cc(CN2CCCC(C(=O)c3cccs3)C2)c(-c2cccc(Cl)c2)n1 (stereo not drawn)	0.7	nt	0.8	nt	-15.7	nt	nt
O=C(Nc1ccc(O)cc1)/C(=C\c1cccs1)NC(=O)c1ccccc1	2.5	4.9	-3.2	8.8*	-2.7	-0.8	0.9
CCOC(=O)c1cc(C(=O)OCC)c2ccccn2c1=O	-5.7	-8.0	5.2	15.1*	nt	1.8	5.9
CCCCCCC(=O)NNC(=O)CC(=O)Nc1ccccc1C(=O)O	-20.1	-8.6	0.8	-0.7	-23.4	nt	nt
CCOC(=O)Nc1nn(-c2ccc(C)cc2)c(=O)c(C#N)c1C	-6.3	nt	0.9	nt	-9.1	nt	nt
CC1=C(C)CC(C(=O)NNC(=O)c2cccc(Cl)c2)C(C(=O)O)C1 (stereo not drawn)	11.8	5.7	0.2	8.2*	-17.6	-1.0	-0.9
CCCn1nnc(NC(=O)c2ccc3c(c2)OCO3)n1	-12.4	nt	-0.9	nt	-2.5	nt	nt
CCN(CC)c1ccc2cc(-c3nnc(-c4ccccc4)o3)c(=O)oc2c1	6.2	1.2	0.6	1.2	nt	nt	nt
Cc1nc2ccccc2n1CCc1nc2c3ccccc3nc(SCC(=O)NCc3ccco3)n2n1	-9.4	-1.2	0.7	8.7*	-77.6	-0.6	0.5
SMILES	S1P4 antag	GALR2 blocker	S1P4 ag	GALR2 agonist	S1P3 antagonist	GALR2 ag confirm	BLA activ ctr
CSc1ccc(CN(C)CC(=O)Nc2c(F)cccc2F)cc1	-10.8	nt	0.5	nt	-19.2	nt	nt
N/C(=N\c1nc2c(c(=O)[nH]1)CCC2)Nc1cccc2ccccc12	-18.8	0.2	-0.5	-0.4	nt	nt	nt
COc1ccccc1OCCn1cc(/C=C(\C#N)C(=O)NCc2ccco2)c2ccccc21	-11.4	4.4	1.6	-0.9	3.5	nt	nt
COc1ccc(CCC(=O)N2CCN(C3CCCCC3)CC2)cc1	-33.9	3.6	3.1	-0.8	0.3	nt	nt
O=C(Cc1n[nH]c(=O)[nH]c1=O)N/N=C/c1cccc(O)c1	-4.5	2.3	0.2	14.9*	nt	-0.9	-1.8
Cc1ccc(C)c(OCCCCn2ccnc2)c1	-9.1	-7.6	-3.4	11.2	nt	0.3	2.4
CCCCCCc1cc2cc(S(=O)(=O)c3ccc(C)cc3)c(=O)oc2cc1O	-3.9	-16.3	0.5	44.9*	1.2	14.9*	41.5*
CCOC(=O)CSC1=Nc2ccccc2C2=NC(CC(=O)NCc3ccc(OC)cc3)C(=O)N12 (stereo not drawn)	-11.4	-10.3	1.3	-0.1	12.8	nt	nt
CCc1nnc(NC(=O)C(C)C)s1	-11.6	-12.3	-0.4	0.1	nt	nt	nt
N#CC1=C(N)Nc2ncnn2C1c1ccccc1 (stereo not drawn)	-19.5	-0.9	-0.1	-0.4	11.3	nt	nt
O=C(NCc1ccccc1)Nc1cccn(Cc2ccccc2)c1=O	-6.8	-4.0	-0.7	-0.8	-11.3	nt	nt
COc1cccc(CNC(=O)CCC2CCCN(C(=O)c3ccc(OC)c(F)c3)C2)c1 (stereo not drawn)	-9.4	nt	-0.1	nt	-7.4	nt	nt
CC(C)CCOC(=O)C1C(c2ccccc2)C(C(=O)O)C1c1ccccc1 (stereo not drawn)	-9.2	-9.2	-1.9	10.0	nt	-0.4	0.2
COc1cc(-c2noc(CCCC(=O)NC3CCCCC3)n2)cc(OC)c1OC	-10.9	-5.1	-0.7	25.9*	nt	-0.5	-0.6
COC(=O)c1ccc(NC(=O)CSc2nncn2C)cc1	-11.8	2.1	0.5	-2.0	2.4	nt	nt
CCCCn1c(NC(=O)c2ccccc2)c(C#N)c2nc3ccccc3nc21	22.6	1.6	0.1	16.2*	-46.0	6.2	14.0*
CC1CCCN(c2c([N+](=O)[O-])c(=O)oc3ccccc23)C1 (stereo not drawn)	-4.6	-4.7	0.7	27.8*	nt	-0.2	1.3
Cc1cc(C)cc(N(C(C)C(=O)NCCC2=CCCCC2)S(C)(=O)=O)c1 (stereo not drawn)	-3.5	-5.3	0.6	-1.2	nt	nt	nt
COc1ccc(OCCn2cc(/C=C(\C#N)C(=O)NCc3ccco3)c3ccccc32)cc1	-8.1	0.8	0.4	13.2*	-13.5	4.4	2.6
CCOC(=O)C(=CNc1ccc(C(F)(F)F)cc1)C(=O)OCC	19.9	nt	-0.8	nt	-2.3	nt	nt
